Laboratory results: PubChem BioAssay (NCI)
Compounds without any hit were thinned out: in the full panel of roughly 79,000, 15% have a hit. Calls of active or inactive are those of the source. Cut-off read from the data, not from the text of the source: active = growth inhibition above about 70%; inactive = the rest.

Experiments:
[1] = NCI Yeast Anticancer Drug Screen. Data for the rad50 strain (AID 155);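 note: 0% = growth of vehicle-only cultures of the same strain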; conditions: S. cerevisiae rad50 strain growth inhibition; at 50.0 µM; active compounds read high
Method in brief: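 Yeast carrying a defined DNA repair defect were exposed to test compounds, and growth was compared with vehicle-treated controls to give percent inhibition.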

[2] = NCI Yeast Anticancer Drug Screen. Data for the mec2-1 strain (AID 157); conditions: S. cerevisiae mec2-1 strain, at 50.0 µM, active compounds read high
Method in brief: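 Cells of the genetically defined mec2-1 yeast strain are incubated with test compound. Inhibition of growth is calculated against vehicle-treated controls.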

[3] = NCI Yeast Anticancer Drug Screen. Data for the sgs1 mgt1 strain (AID 161);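 note: 0% = growth of cultures given vehicle only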; conditions: S. cerevisiae sgs1 mgt1 strain, at 50.0 µM, active compounds read high
Method in brief: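 Test agents were incubated with a DNA-repair-mutant yeast strain. Growth was then read and compared against vehicle-treated controls.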

[4] = NCI Yeast Anticancer Drug Screen. Data for the cln2 rad14 strain (AID 165);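 note: 0% = growth equal to vehicle treated cultures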; conditions: S. cerevisiae cln2 rad14 strain, at 50.0 µM, active compounds read high
Method in brief: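 The screen exposed genetically defined yeast (cln2 rad14) to test compounds and scored growth inhibition relative to vehicle-treated controls.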

[5] = NCI Yeast Anticancer Drug Screen. Data for the bub3 strain (AID 167); conditions: S. cerevisiae bub3 mutant strain, at 50.0 µM, active compounds read high
Method in brief: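 Compounds were applied to a genetically altered yeast strain carrying a cell-cycle control defect. Growth inhibition was scored against vehicle-treated controls.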

[6] = NCI Yeast Anticancer Drug Screen. Data for the mlh1 rad18 strain (AID 175); conditions: S. cerevisiae mlh1 rad18 strain growth inhibition; at 50.0 µM; active compounds read high
Method in brief: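 Compound-treated yeast growth, normalised to vehicle controls. Strain bears defined DNA repair mutations.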

Measured: growth inhibition

CCCCCCCCCCCCCCCCOc1ccc(C2=NCC(C)S2)c(C)c1 (centres undefined)
inactive: [1] 3.6% | [2] 2.6% | [3] 12.1% | [4] 45.7% | [5] -1.6% | [6] 38.1%

COC(=O)CCC(=O)NCC(=O)OCc1ccccc1
inactive: [1] 0.55% | [2] -1.85% | [3] -13.9% | [4] 3.05% | [5] -11.8% | [6] 19.2%

CC(=O)/C(N=Nc1ccc(S(=O)(=O)c2ccc(N=N/C(C(C)=O)=C(/C)O)cc2)cc1)=C(\C)O
inactive: [1] -27.2% | [2] -20.4% | [3] -9.8% | [4] 0.15% | [5] -20.6% | [6] -14.9%

OCc1cccc(F)c1
inactive: [1] -15.4% | [2] -42.6% | [3] -31.4% | [4] 8.1% | [5] -21.4% | [6] -5.35%

CC(C)CCOC(=O)c1ccc(C(C)C)cc1
inactive: [1] 7.65% | [2] 9.85% | [3] -0.35% | [4] -17.7% | [5] 46.6% | [6] 5.3%

O=C1CCC(=O)N1Cl
inactive: [1] 1.05% | [2] -1% | [3] -3.6% | [4] -13.3% | [5] -5.75% | [6] -13.8%

CN(C)CCC(O)c1ccccc1 (centres undefined)
inactive: [1] 7.2% | [2] -1.25% | [3] 2.2% | [4] -20.5% | [5] -6.2% | [6] -22.6%

CC(=O)N=Cc1ccccc1O
inactive: [1] -27.8% | [2] -16% | [3] -50.2% | [4] -77.7% | [5] -34.5% | [6] -20.7%

CCOc1ccccc1/C=C(\C#N)c1cccc(Cl)c1
inactive: [1] 42.6% | [2] 9.75% | [3] 29.9% | [4] 13.8% | [5] 19.5% | [6] -4.15%

Cc1ccc(S(=O)(=O)N2CCC(C(=O)O)(c3ccccc3)CC2)cc1
inactive: [1] -14.9% | [2] -0.9% | [3] -35.4% | [4] -88.5% | [5] -56.2% | [6] -9.45%

COc1cc(/C(=C\c2ccccc2N)C(=O)O)cc(Br)c1OC
inactive: [1] 9.35% | [2] -8.2% | [3] -11.2% | [4] 4.65% | [5] 0% | [6] 1.65%

Cc1[nH]c(=O)[nH]c(=O)c1/C=C/C(=O)NC(CO)CS(C)=O (centres undefined)
inactive: [1] -1.5% | [2] -7.15% | [3] 0.75% | [4] 6.1% | [5] 0.75% | [6] 7.05%

COC(=O)NC(c1ccccc1)C(C)I (centres undefined)
inactive: [1] 7.3% | [2] -0.6% | [3] -2.85% | [4] -9.65% | [5] 3.25% | [6] 12.3%

COc1cc2c(cc1OC)C1c3cc(OC)c(OC)cc3CC(=O)N1CC2 (centres undefined)
inactive: [1] 17.6% | [2] 7.1% | [3] 38.5% | [4] 19.3% | [5] 24.5% | [6] 37.6%

CC(=O)OCC(COC(C)=O)C(C)=O
inactive: [1] -7.35% | [2] -5.75% | [3] -8.5% | [4] 21.6% | [5] 4.65% | [6] -22.6%

CNC(=S)NC
inactive: [1] 11.9% | [2] 11.1% | [3] 13.4% | [4] -51.1% | [5] 0.2% | [6] -13.8%

O=C(CCC(=O)Nc1ccc(Cl)c(Cl)c1)Nc1ccc(Cl)c(Cl)c1
inactive: [1] 50.9% | [2] 46.5% | [3] 49% | [4] 39.1% | [6] 63%
active: [5] 78.2%

Cc1cccc(-n2cccc2)c1
inactive: [1] -1.6% | [2] -13.8% | [3] 4.8% | [4] -10.7% | [5] -16.3% | [6] 4.75%

Cc1ccc2c(c1)[nH]c(=S)n2C=C1C(=O)CC(C)(C)CC1=O
inactive: [1] -40% | [2] -63.3% | [3] -33.8% | [4] 9.05% | [5] -21.6% | [6] -9.25%

CCOC(=O)/C(=C\c1ccccc1)NC(=O)c1ccccc1
inactive: [1] 5.4% | [2] -2.75% | [3] -2.35% | [4] 7.3% | [5] 20% | [6] 4.85%

CCOc1nc(N)nc(C)c1N=Nc1ccc(O)cc1
inactive: [1] -5.7% | [2] 6.2% | [3] 0.85% | [4] -43% | [5] -2.4% | [6] -0.4%

CCOC(=O)Nc1ccc([N+](=O)[O-])c2c1C(=O)c1ccccc1-2
inactive: [1] -9.55% | [2] 2.9% | [3] -8.6% | [4] -10.7% | [5] -21.6% | [6] -19.5%

CCN(CC)CCOC(=O)c1ccc(NC(=O)OCCC(C)OC(=O)Nc2ccc(C(=O)OCCN(CC)CC)cc2)cc1 (centres undefined)
inactive: [1] -1.55% | [2] 1.2% | [3] -1.65% | [4] -4.4% | [5] -6.6% | [6] 11.9%

CC(C)(C)OC(=O)N1CCc2c(n(C/C=C/c3ccccc3)[nH]c2=O)C1
inactive: [1] -30.2% | [2] -14.3% | [3] -4.85% | [4] -0.3% | [5] 1.55% | [6] -19.4%

Cc1ccc(NC(=O)N2CC2C)cc1NC(=O)N1CC1C (centres undefined)
inactive: [1] 2.4% | [2] 5.55% | [3] -7.05% | [4] 17.3% | [5] 6.9% | [6] -9.45%

O=c1c2ncccc2cc2n1CCc1c-2[nH]c2ccccc12
inactive: [1] -15.3% | [2] -15.9% | [3] 6.3% | [4] -4.75% | [5] -1.1% | [6] -0.2%

COC(=O)C(N)Cc1ccc(O)c(O)c1 (centres undefined)
inactive: [1] 20.1% | [2] 4.7% | [3] 8.1% | [4] 10.8% | [5] 22.9% | [6] 48.5%

COC1(c2ccc(C)cc2)c2cccc3cccc(c23)C1(O)c1ccc(C)cc1 (centres undefined)
inactive: [1] 18.6% | [2] 15.6% | [3] 12% | [4] 21.6% | [5] -4.15% | [6] 9.9%

CC(C)C(O)(c1ccccc1)C(O)(c1ccccc1)C(C)C (centres undefined)
active: [1] 99.5% | [2] 99.6% | [3] 99.5% | [4] 99% | [5] 99.5% | [6] 99.5%

CCN(CC)Cc1c(C)cccc1O
inactive: [1] -4.65% | [2] -4.35% | [3] -27.8% | [4] -49.5% | [5] -0.45% | [6] -16.4%

Nc1n[n+]([O-])c2cc([N+](=O)[O-])ccc2[n+]1[O-]
inactive: [6] 68%
active: [1] 85.1% | [2] 87.9% | [3] 84.7% | [4] 79.7% | [5] 75.9%

C=C1CCC/C(=N\Nc2ccc([N+](=O)[O-])cc2[N+](=O)[O-])C12CCCC2
inactive: [1] -2.45% | [2] 3.45% | [3] -4.65% | [4] -11.6% | [5] 1.15% | [6] -1.35%

Cn1c(-c2ccccc2)cc(=O)cc1-c1ccccc1
inactive: [1] -22.9% | [2] 13.1% | [3] -10.2% | [4] -1.25% | [5] -4.45% | [6] -19.2%

CCOC(=N)CC(=O)Nc1ccccc1
inactive: [1] 4.45% | [2] 1.1% | [3] 1.65% | [4] -1.6% | [5] 3.6% | [6] 2.35%

O=C1CC2CCC(C1)S2
inactive: [1] -18.1% | [2] -28.6% | [3] -15.4% | [4] 16.1% | [5] -2.95% | [6] -33%

Cc1cc(Cl)ccc1N=Cc1ccc(C=Nc2ccc(Cl)cc2C)cc1
inactive: [1] 14.2% | [2] 3.6% | [3] -5.05% | [4] -1.55% | [5] 10.8% | [6] -0.5%

CCCCCCCC(=O)CC(C)C
inactive: [1] 12.1% | [2] -11.7% | [3] 0.6% | [4] -2.5% | [5] -21.4% | [6] 6.65%

O=C(NCCCl)c1ccc(F)cc1
inactive: [1] -21.2% | [2] -4.65% | [3] -12.4% | [4] 0.35% | [5] -6.95% | [6] -44.7%

ClC(Cl)=C(c1ccccc1)c1ccccc1
inactive: [1] 30.2% | [2] 22.4% | [3] 36.5% | [4] 7.15% | [5] -4.45% | [6] 16.9%
